Vaccinia pol inh: vaccinia E9 polymerase processive synthesis inhibitors, primary screen, biochemical, absorbance. in vitro processive DNA synthesis, absorbance read-out; active compounds read low. normalized absorbance, % (no concentration beside the values). 0.94% of 46,000 active. AID 493162, 2011; in the data active = normalized absorbance mostly below about 85%, no sharp cut-off; inactive = mostly above about 86%
Numbers without * were called inactive. The entries come from a sample that favours hits as a whole.

SMILES	Vaccinia pol inh
CCCC1CCC(c2ccc(C(N)=O)cc2)CC1 (configuration not stated)	99.4
CCN(CC)C(=S)SC1=C(Cl)CS(=O)(=O)C1	94.9
CC1CCC(NC(=O)C(C)C2Sc3ccccc3N(Cc3cccc(Cl)c3)C2=O)CC1 (configuration not stated)	99.0
CCc1ccccc1NC(=O)CCNS(=O)(=O)c1ccc2[nH]c(=O)ccc2c1	105.4
O=C(OCC(=O)N1CCc2ccccc2C1)c1ccccc1O	95.5
Cc1ccc2oc(=O)c3cc(C(=O)Nc4ccc5c(C)cc(=O)oc5c4)sc3c2c1	103.7
Cn1nc(-c2ccccc2)c(/C=N/O)c1Cl	100.4
O=C(Nc1ccccc1C(=O)O)OCC1c2ccccc2-c2ccccc21	41.1*
CN1CCC(OC(=O)c2cc3ccccc3o2)CC1	86.7
O=C(O)c1ccccc1SC/C=C/c1ccccc1	82.6*
COC(=O)c1sccc1S(=O)(=O)N1CCN(c2ncnc3c(C)csc23)CC1	117.6
Cc1ccc(CCNC(=O)c2coc3nc4ccccc4nc23)cc1	103.0
COc1ccc(CN2C(=O)C(F)(F)C2c2cccc(Cl)c2)cc1 (configuration not stated)	93.5
O=c1ccc2c(C(F)(F)F)cc(C(F)(F)F)nc2[nH]1	101.6
O=C(Nc1ccc(N2CCCCC2)cc1)c1ccc(F)cc1Cl	105.7
Cc1cc(C)nc(/N=C(\N)Nc2ccccc2)n1	41.2*
Cn1c(=O)c2c(ncn2CCNC2=NCCC2)n(C)c1=O	100.5
Cc1onc(C(=O)N(C)C)c1-c1ccnc(=S)[nH]1	87.7*
CCOc1ccc2c(c1)C1C=CCC1C(c1ccc(C(=O)OC)cc1)N2 (configuration not stated)	104.7
Cc1ccc(C)n1Cc1ccco1	83.7
Oc1ccc(/C=N\n2cnnc2)cc1	83.2
COc1cccc(NC(=S)NN)c1	103.6
CN(c1ccc(Cl)cc1)c1cc(=O)n(C)c2ccccc12	63.2*
O=C(O)c1ccccc1NCc1ccccc1Cl	63.8
Cc1ccc(/C=C2\SC(=O)NC2=O)o1	83.0
SMILES	Vaccinia pol inh
Cc1c(Cl)cccc1NC(=O)c1cc(-c2ccco2)nc2ccccc12	113.2
Cc1ccc(C2=C/C(=C/c3ccc(-c4cccc(C(=O)O)c4)o3)C(=O)O2)cc1	99.7
O=C(Cc1csc(Nc2ccc(Cl)cc2)n1)NCc1ccccc1	100.2
CC(=O)Oc1c(Sc2ccccc2)c(C)nn1C(C)(C)C	82.9*
COc1ccc2c(c1)cc1n2CCN2CCN=C12	76.3
CCOc1cccc(=O)c2c(C)n(-c3ccc(OC)cc3)c(C)c12	98.5
Cn1nnnc1SCC1=C(C(=O)O)N2C(=O)C(NC(=O)C(OC=O)c3ccccc3)C2SC1 (configuration not stated)	99.1
CC(C)S(=O)(=O)C1=NSC2=NC(=O)/C(=C\c3ccco3)C(=N)N21	91.9
O=C(NCC1CCCO1)c1ccc2c(c1)N(Cc1ccc(F)cc1)C(=O)/C(=C/c1ccccc1)S2 (configuration not stated)	88.1
CCN1CCN(CCCNC(=O)c2cc3cc4ccc(Cl)cc4nc3o2)CC1	93.5
Cc1ccc(-c2ccc(N)cc2)cc1	93.2
O=C(NC(Nc1ccccc1C(F)(F)F)C(=O)c1ccccc1)c1ccco1 (configuration not stated)	99.1
Cc1nn(-c2ccccc2)c2sc(C(=O)NCCCn3ccnc3)cc12	93.1
Cc1c(CC(=O)O)c(=O)oc2c(C)c3occ(-c4ccc(Br)cc4)c3cc12	65.0*
CCOC(=O)c1cc(-c2ccnn2S(=O)(=O)c2cccc(C(F)(F)F)c2)on1	69.3*
CC(C)(Oc1ccccc1Cl)C(=O)O	100.7
N#CC1=C(N=Cc2c(O)ccc3ccccc23)CCC1	99.0
O=C1Nc2ccccc2/C1=C\C1=Cc2ccccc2OC1	92.4
CN(CC(O)Cn1c2ccccc2c2ccccc21)S(=O)(=O)c1ccc(Cl)cc1 (configuration not stated)	100.1
CCOC(=O)c1cc(-c2ccccc2)n(-c2cccc(C(=O)N3CCCC3)c2)c1C	78.2
O=C1c2ccccc2-c2n[nH]c(=O)c3ccc(N4CCOCC4)c1c23	99.4
O=C(O)CCc1nc2ccc(C(=O)O)cc2[nH]1	99.5
CC(C)Nc1ccccn1	100.4
COc1ccc2nc(C)c3c(c2c1)OC(C)C3 (configuration not stated)	98.8
O=C(NC1=NCCCCCN1)Nc1cccc(Cl)c1	100.0
SMILES	Vaccinia pol inh
CCc1ccc(NC(=O)c2ccccc2N)cc1	104.1
O=C(CSC1=NCCc2ccccc21)c1ccccc1Cl	87.0
COC(=O)c1cc(Br)ccc1OC(=O)/C=C/c1ccccc1	99.5
CC1CCCC(C)N1C(=O)Cn1cc(/C=C2/C(=O)N(C)c3ccccc32)c2ccccc21 (configuration not stated)	121.7
C[n+]1ccc(/C=C/c2ccccc2O)c2ccccc21	99.9
CC1CCCN(CCCNC(=O)C2CCCN(c3ncnc4c3nc3n4CCCCC3)C2)C1 (configuration not stated)	101.0
CCOc1cc(=O)oc2ccc(Cl)cc12	107.5
N#Cc1c(N)nc(SCc2ccccc2)c(C#N)c1-c1ccccc1	83.0*
O=S(=O)(c1cccc2cnccc12)N1CCCNCC1	100.3
CCN(CC)CCOc1ccc2c(c1)C(=O)c1cc(OCCN(CC)CC)ccc1-2	29.8*
COc1nc(C)nc2sc3c(c12)CCCC3	100.9

From PubChem BioAssay
